Measurements: PubChem BioAssay AID652042 (Broad Institute, 2013)
Among all 1,100 compounds or so, about 350 (32%) were called active. Not all results are given here. Potency and affinity values are given separately. Values without a mark were called inactive. No rule for the calls is given here.

assay: viability loss in CEM21 cells – cell-based, CellTiter-Glo luminescence, cherry-picked, cytotoxicity control for viral fusion inhibitor project, dose response (AID 652042); conditions: CellTiter-Glo ATP luminescence, 24 h; series mostly up to 35 µM; activity change, negative = cytotoxicity: at the top concentration

Row | Structure (SMILES) | activity change, negative = cytotoxicity
1 | COCC(=O)Nc1ccc2c(c1)C(=O)N(C)C[C@@H](OC)[C@@H](C)CN(C)[C@H](C)CO2 | -2.08%
2 | CCOC1=C2[C@@H](CN(S(=O)(=O)c3ccccc3C)[C@H]2c2ccc(Cl)cc2)[C@H]2C(=O)NC(=O)[C@H]2C1 | 7.02%
3 | Cc1sc2ncnc(N3CCC(C(=O)Nc4cc(S(C)(=O)=O)ccc4Cl)CC3)c2c1C | -1.01%
4 | COC(=O)C1=C(C)N(CC2CC2)C(=O)N[C@H]1c1ccc(Br)cc1 | -13.3%
5 | O=C(NCc1ccco1)c1ccc(Cn2c(=O)c3sccc3n(Cc3cccc(F)c3)c2=O)cc1 | -4.41%
6 | CC[C@@]1(C(=O)OC)N[C@H](CN(C)C(=O)COc2ccccc2)[C@@H]2C(=O)N(Cc3ccccc3)C(=O)[C@@H]21 | 1.91%
7 | C[C@H]1CN([C@@H](C)CO)C(=O)Cc2cc(N(C)C)ccc2O[C@H]1CN(C)Cc1ccc(Cl)c(Cl)c1 | -11.3%
8 | C[C@@H]1CN([C@@H](C)CO)C(=O)c2cc(C3=CCCC3)cnc2O[C@@H]1CN(C)Cc1ccc(C(=O)O)cc1 | -7.71%
9 | C=C(C)c1cccc(C(C)(C)NC(=O)Nc2ccc(Cl)cn2)c1 | 0.575%
10 | O=C(NCc1ccccc1)c1ccc(C(=O)NCc2ccccc2)cc1 | -1.78%
11 | Cc1ncccc1C(=O)N1CCCC(C(=O)c2ccc3c4c(cccc24)CC3)C1 (stereo unspecified) | -1.97%
12 | CCOc1ccc(N(C)S(=O)(=O)c2cc(-c3cc(C)no3)ccc2C(C)C)cc1 | -27.4%
13 | Cc1ccc(NC(=O)c2ccc(CN3CCc4ccccc4C3)cc2)cc1 | -25.9%
14 | COc1ccc(NC(=O)c2ccc(Cl)c(S(=O)(=O)N3CCc4ccccc4C3)c2)cn1 | -19.1%
15 | Cc1ccc2c(c1)c1c3n2CCN(CCC#N)C3CCC1 (stereo unspecified) | 1.35%
16 | CC(CCc1ccco1)NC(=O)CCc1nnc2ccc(NCc3ccccc3Cl)nn12 (stereo unspecified) | -16.5%
17 | Cc1ccc(S(=O)(=O)N2CCC(=O)N(CCOC(=O)Nc3cccc(Cl)c3)CC2)cc1 | -2.62%
18 | COc1ccccc1Oc1ccc(S(=O)(=O)NCc2ccccn2)cc1 | -8.66%
19 | COc1ccc(C)cc1NC(=O)CCNS(=O)(=O)c1ccc2c(c1)CC(C)N2C(C)=O (stereo unspecified) | 9.67%
20 | O=C(C[C@H]1C[C@@H]2c3cc(NC(=O)C4CCOCC4)ccc3O[C@@H]2[C@@H](CO)O1)NCc1ccccc1F | -3.22%
21 | CC(C)CCN(N=O)[C@@H](Cc1ccccc1)CN(N=O)[C@@H](Cc1ccccc1)CN(C)N=O | -15.3%
22 | COc1ccc(-c2cc(=O)oc3c(C)c(O)ccc23)cc1 | -5.8%

Row | Structure (SMILES) | activity change, negative = cytotoxicity
23 | C=C1CCN([C@@H](Cc2ccccc2)C(=O)NCCC(C)C)S(=O)(=O)c2ccccc21 | -5.67%
24 | O=C(NCCc1ccccc1)c1ccc2c(c1)OCCO2 | -9.04%
25 | CSCCC(NS(=O)(=O)c1ccc2c(c1)oc(=O)n2C)C(=O)NC1CCCc2ccccc21 (stereo unspecified) | 4.91%
26 | CC(=O)c1ccc([C@H]2C[C@@]34CN(C(=O)OC(C)(C)C)S(=O)(=O)[C@H]3C[C@H]2O4)cc1 | 2.58%
27 | CN(C)CC(=O)Nc1ccc2c(c1)[C@H]1C[C@@H](CC(=O)NCCc3ccccc3)O[C@H](CO)[C@H]1O2 | -2.04% [at 30 µM]
28 | O=C(Nc1cccc(C(=O)O)c1)Nc1ccc2c(c1)OCO2 | -7.93%
29 | COc1ccc(NC(=O)C2CCCN2S(=O)(=O)c2ccc3c(c2)CCC(=O)N3)cc1Cl (stereo unspecified) | -0.458%
30 | O=C(COc1ccc(-n2cnnn2)cc1)Nc1ccc(F)c(F)c1 | 3.75%
31 | Cn1cccc1C(=O)OCC(=O)NCCc1ccc(S(N)(=O)=O)cc1 | 6%
32 | Cc1cc2c3c(c1)C1(SCC(=O)N1c1ccc(F)cc1)C(=O)N3C(C)(C)CC2C (stereo unspecified) | -0.52% [at 16 µM]
33 | CCN(CC)S(=O)(=O)c1cc(NC(=O)C(=O)c2c(-c3ccccc3)cc3ccccn23)ccc1C | -16%
34 | CC(C)N(Cc1nc(-c2ccccc2)no1)C(=O)CN(C)S(=O)(=O)c1ccc(Br)cc1 | -16%
35 | O=C(C[C@H]1CC[C@@H](NC(=O)Nc2ccccc2F)[C@@H](CO)O1)NCc1ccc(Cl)cc1 | 0.724%
36 | COc1cccc(S(=O)(=O)N[C@H]2CC[C@H](CC(=O)NCc3ccncc3)O[C@@H]2CO)c1 | 1.11%
37 | O=C(NCC[C@@H]1CC[C@@H](NS(=O)(=O)c2ccccc2F)[C@@H](CO)O1)c1ccc(F)cc1 | -1.41%
38 | O=C(C[C@H]1C=C[C@@H](NC(=O)Nc2ccccc2F)[C@@H](CO)O1)NCc1ccc(Cl)cc1 | -7.24%
39 | O=C(C[C@@H]1CC[C@@H](NC(=O)c2ccncc2)[C@H](CO)O1)NCCc1ccncc1 | -1.24%
40 | COc1cccc(CNC(=O)C[C@@H]2C=C[C@H](NC(=O)C3CCC3)[C@H](CO)O2)c1 | 0.694%
41 | COC(=O)[C@@]1(C)[C@H]2C(=O)N(Cc3ccccc3)C(=O)[C@H]2[C@H]2CN=C(SCc3ccc(C#N)cc3)N21 | -13.8%
42 | CN(C[C@H](Cc1ccccc1)N(C[C@H](c1ccccc1)N(CCc1ccccc1)N=O)N=O)N=O | -4.42%
43 | Cc1ccc(C(c2nnnn2CS(=O)(=O)c2ccc(C)cc2)N2CCCC2)cc1 (stereo unspecified) | -1.57%
44 | N#Cc1ccc(C(c2nnnn2CCc2ccccc2)N2CCCCCC2)cc1 (stereo unspecified) | -20.5%

Row | Structure (SMILES) | activity change, negative = cytotoxicity
45 | COc1ccc(NC(=O)Nc2ccc3c(c2)C(=O)N([C@@H](C)CO)C[C@H](C)[C@H](CN(C)Cc2ccncc2)OCCCC[C@H](C)O3)cc1 | -11.8%
46 | Cc1ccc(C(C(=O)NC2CCCCC2)N(C(=O)c2csnn2)C2CCCC2)o1 (stereo unspecified) | 4.56% [at 16 µM]
47 | Cc1ccc(-c2nnn(CC(=O)N(CC3CCCO3)C(C(=O)NC3CCCCC3)c3ccc(F)cc3)n2)o1 (stereo unspecified) | -2.01%
48 | COc1ccc(NC(=O)CN2CCC(C(N)=O)(N3CCCCC3)CC2)cc1 | 5.51%
49 | CC1CCN(C(=O)c2ncn3c2C(=O)N[C@@H](C)C3)CC1 | -5.66%
50 | COc1ccc(-c2cc(C3CCN(c4cc(Cl)nc(N)n4)CC3)[nH]n2)cc1 | -13.3%
51 | CCOc1ccc(OCc2cccc(C(=O)N/N=C/c3cccnc3)c2)cc1 | -2.87%
52 | CC(c1nc2ccccc2c(=O)[nH]1)N(C)CCOc1ccc(Cl)cc1 (stereo unspecified) | -7.82%
53 | Cc1ccc(S(=O)(=O)N(C)C)cc1NC(=O)COc1ccccc1C(=O)Nc1ccccc1 | -16.9%
54 | Cc1ccccc1CCN(C(=O)c1csnn1)C(C(=O)NC1CCCC1)c1ccncc1 (stereo unspecified) | -5.49%
55 | CC(C)CCN(C(=O)c1csnn1)C(C(=O)NC1CCCC1)c1ccc(F)cc1 (stereo unspecified) | -7.24%
56 | COc1cc(NC2c3ccccc3C(=O)N2Cc2ccccc2)cc(OC)c1OC (stereo unspecified) | 3.26%
57 | CCOC(=O)c1ccc(NC2c3ncccc3C(=O)N2Cc2ccc(F)cc2)cc1 (stereo unspecified) | -4.33%
58 | COc1ccc(-c2cc(=O)oc3c(C)c(O)c(CN(C)C)cc23)cc1 | 5.55%
59 | COc1ccc(S(=O)(=O)NNC(=O)C2Cc3c(ccc4ccccc34)O2)cc1 (stereo unspecified) | -11.3%
60 | CN(C)S(=O)(=O)c1ccc(N2CCCC2)c(C(=O)NCCc2ccc(F)cc2)c1 | -0.85%
61 | CC(C)n1c(NCCc2ccccc2)nc2c1c(=O)n(C)c(=O)n2C | -25.5%
62 | CC[C@]1(C(=O)OC)[C@H]2C(=O)N(Cc3ccccc3)C(=O)[C@H]2[C@H]2CN=C(SCc3ccc(C)cc3)N21 | -9.52%
63 | COCc1[nH]nc2c1C(c1ccc(F)cc1)N(Cc1ccccc1)C2=O (stereo unspecified) | -2.79%
64 | COc1ccc(CCN2C(=O)c3[nH]nc(-c4ccccc4O)c3C2c2ccc(C)cc2)cc1OC (stereo unspecified) | -12.2%
65 | COc1ccc(OC)c(CN2C(=O)c3ccccc3C2c2nnnn2-c2c(C)cccc2C)c1 (stereo unspecified) | -7.17%
66 | COc1ccc(CCN2C(=O)c3[nH]nc(-c4ccccc4O)c3C2c2cccc(O)c2)cc1OC (stereo unspecified) | -2.82%

Row | Structure (SMILES) | activity change, negative = cytotoxicity
67 | O=C1c2cccnc2C(Nc2ccc(S(=O)(=O)N3CCCCC3)cc2)N1Cc1ccccc1 (stereo unspecified) | -1.7%
68 | CCc1ccc(C(=O)CN2C(=O)NC(C)(c3ccc(C)cc3)C2=O)cc1 (stereo unspecified) | -3.88%
69 | Nc1ccc(S(=O)(=O)c2ccc(N3CCOCC3)c(N)c2)cc1 | -0.149%
70 | CN(C)CC(=O)Nc1ccc2c(c1)[C@H]1C[C@H](CC(=O)NCc3cccc(F)c3)O[C@@H](CO)[C@H]1O2 | 3.37%
71 | COc1ccc(OC)c(NC(=O)COc2ccc3c(c2)CCC3)c1 | -4.42%
72 | Cc1ccc(C(C(=O)NC(C)(C)C)N(Cc2cccs2)C(=O)c2csnn2)cc1 (stereo unspecified) | -7.49%
73 | O=C(C[C@H]1C[C@H]2c3cc(NS(=O)(=O)c4ccc(F)cc4)ccc3O[C@H]2[C@@H](CO)O1)NCc1ccccc1F | -12.4%
74 | O=C(C[C@H]1C[C@H]2c3cc(NC(=O)C4CCC4)ccc3O[C@H]2[C@H](CO)O1)NCc1ccc2c(c1)OCO2 | -5.87%
75 | COCCNC(=O)C[C@@H]1C[C@H]2c3cc(N(C)C)ccc3O[C@H]2[C@@H](CO)O1 | -4.55%
76 | O=C(C[C@@H]1C[C@@H]2c3cc(NC(=O)C4CCC4)ccc3O[C@@H]2[C@@H](CO)O1)NCc1ccc2c(c1)OCO2 | -2.71%
77 | O=C(C[C@@H]1C[C@H]2c3cc(NC(=O)C4CCOCC4)ccc3O[C@H]2[C@@H](CO)O1)NCc1ccccc1 | 3.13%
78 | O=C(C[C@H]1C[C@@H]2c3cc(NS(=O)(=O)c4ccc(F)cc4)ccc3O[C@@H]2[C@H](CO)O1)NCCc1ccccc1 | -9.09%
79 | CCOC(=O)[C@H]1[C@H]2COc3ccccc3[C@@H]2N2C(=O)c3c(C)cc(C)cc3NC(=O)[C@@]12C | -6.54%
80 | O=C(C[C@@H]1C[C@@H]2c3cc(NC(=O)C4CCOCC4)ccc3O[C@@H]2[C@H](CO)O1)NCc1ccccc1F | -0.819%
81 | Cc1ccc(S(=O)(=O)N(C)c2ccc(C(=O)N3CCN(Cc4ccc5c(c4)OCO5)CC3)cc2)cc1 | -23%
82 | CCC1(c2ccccc2)NC(=O)N(CC(=O)Nc2cc(S(=O)(=O)N3CCCCC3)ccc2OC(C)C)C1=O (stereo unspecified) | 2.14%
83 | c1ccc2c(c1)OCC(c1csc3ncnc(N4CCOCC4)c13)O2 (stereo unspecified) | -16.5%
84 | COc1ccc([C@@H]2[C@@H]3C(=O)N(C(C)(C)C)C(=O)[C@@H]3[C@]3(CC(C)C)C(=O)N(c4ccccc4)C(=O)N23)cc1 | -2.8%
85 | CC12CC3CC(C)(C1)CC(C(=O)NCc1ccncc1)(C3)C2 | -0.744%
86 | CCS(=O)(=O)N[C@H]1CC[C@@H](CC(=O)NCc2ccc(Cl)cc2)O[C@@H]1CO | -7.14%
